Measured values published in PubChem BioAssay AID1578 (Sanford-Burnham Center for Chemical Genomics, 2009).
In all, about 290,000 compounds went through this assay and about 3,000 (1%) were called active. For the sample, actives were picked, then their nearest neighbours and some compounds at random. A number with no mark means an inactive call. Rule as the data show it: active = inhibition mostly above about 36% (no sharp cut-off); inactive = mostly below about 34%.

experiment: inhibition of NOD1-driven NF-kB reporter – cell-based, luminescence, uHTS, primary screen (AID 1578); settings: NOD1-driven NF-kB luciferase reporter cells, at 4 µM, active compounds read high;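 also: HEK-293T reporter cells stimulated with the NOD1 agonist gamma-tri-DAP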

First: CC(NS(=O)(=O)c1ccc2[nH]c(=O)c(=O)[nH]c2c1)C(=O)O (stereo not drawn)
Second: Cc1ccc(S(=O)(=O)NC(=NC(C)C)c2ccccc2)cc1
The inhibition of the first is higher: -25.3% for the first, -28.2% for the second.

Compared with `O=C(CCCN1C(=O)/C(=C/c2ccccc2Cl)SC1=S)N1CCCC1`, `O=C1CCC(C(=O)Nc2cccc3ccccc23)N1` (stereo not drawn) is lower in inhibition: 18.8% for the first, 8.1% for the second.

First: Cc1cc(Cl)cc(C)c1OCCNCc1ccccc1
Second: Cc1ccc(NNC(=O)CCc2ccccc2)c(C)c1
The inhibition of the first is lower: -43.1% for the first, -5% for the second.

Compared with `Cc1ccc(S(=O)(=O)CCc2nnc(NC(=O)C3CCCCC3)s2)cc1`, `O=C(CNS(=O)(=O)c1cccc2nsnc12)NC1CCCCC1` is lower in inhibition: 1.5% for the first, -5.2% for the second.

Going from `COc1ccc(NC(=O)Cn2ncn3nc(-c4ccc(OC)cc4)cc3c2=O)cc1` to `Cc1ccccc1-c1ccc(=O)n(CC(=O)Nc2ccc(-n3cnnn3)cc2)n1`, the inhibition rises from -72% to -5.3%.

Going from `CC(C)c1ccc(Nc2nc(Cl)nc(Cl)n2)cc1` to `COc1cc(C=O)ccc1OC(=O)c1ccc(C(C)C)cc1`, the inhibition rises from -33% to -9.5%.

First: CCCOC(=O)Cn1cnc2scc(-c3ccc(OC)cc3)c2c1=O
Second: C=CCOC(=O)c1sc(NC(=O)c2ccc(OC)cc2)nc1C
The inhibition of the first is higher: 41.3% for the first, -27.6% for the second.

Going from `CCOC(=O)c1ccccc1NC(=O)CSc1ccc(-c2ccccn2)nn1` to `Cc1ccccc1NC(=O)CSc1ccc(-c2cccnc2)nn1`, the inhibition rises from -59.6% to -33.1%.

Going from `Cc1ccc(NC(=O)Cn2nnc3ccccc32)c(C)c1` to `Fc1ccc(-n2nnnc2-c2ccccc2Cl)cc1`, the inhibition falls from -16.7% to -26.4%.

Compared with `O=C(Sc1nnc(-c2ccccc2)o1)N1c2ccccc2Sc2ccccc21`, `COc1ccc(-c2nnc(SCC(=O)N3c4ccccc4Sc4ccccc43)o2)cc1` is higher in inhibition: -37.4% for the first, -16.3% for the second.

First: COc1ccc(C(=O)N2CCC(C(=O)Nc3ccc4c(c3)OCCO4)CC2)cc1
Second: Cc1cc(C)nc(NS(=O)(=O)c2ccc(NC(=O)c3ccc4c(c3)OCCO4)cc2)n1
The inhibition of the first is higher: -5.6% for the first, -42.8% for the second.

First: Fc1ccc(-c2nnc(NC3=NCCCCC3)o2)cc1
Second: O=C(Nc1ccc(S(=O)(=O)N2CCCCCC2)cc1)c1ccc(Br)o1
The inhibition of the first is higher: 46.2% for the first, 26.1% for the second.

Compared with `CC(C)CN=C(NS(=O)(=O)c1ccccc1)C(Cl)(Cl)Cl`, `CCOC(=O)C(CCCOc1ccccc1)C(=O)OCC` is lower in inhibition: 34.3% for the first, 10.5% for the second.

Compared with `O=C(CSc1nnc(-c2cccnc2)n1Cc1ccco1)Nc1cccc(O)c1`, `CCc1ccc(CN2CCC(C(=O)Nc3ccc(Oc4ccccc4)nc3)CC2)o1` is higher in inhibition: -18.5% for the first, 32.5% for the second.

First: CC(=O)Nc1cc(ON=C(C)C)cc([N+](=O)[O-])c1
Second: CCC(=O)Nc1cc(ON=C(C)C)cc([N+](=O)[O-])c1
The inhibition of the first is lower: -34.9% for the first, -24.6% for the second.

Compared with `COc1ccc(CCNc2oc(COc3ccccc3)nc2C#N)cc1`, `COc1ccc(CCNc2oc(COc3ccc(F)cc3)nc2C#N)cc1` is higher in inhibition: -56.7% for the first, -48.1% for the second.

Going from `COc1ccc(CCNc2oc(Cc3ccccc3)nc2C#N)cc1OC` to `COc1ccc(CCNc2oc(COc3ccccc3F)nc2C#N)cc1OC`, the inhibition falls from 25.6% to 21.4%.

Going from `CCc1ccc(NC(=O)CCCN2C(=S)NC(C)(C)CC2C)cc1` (stereo not drawn) to `CCN(CC)c1ccc(/C=N/NC(=O)Nc2ccccc2)cc1`, the inhibition falls from -30.4% to -54%.

Compared with `CC1CCCCC1NC(=O)CN1C(=O)CSc2cc(S(=O)(=O)N3CCCCCC3)ccc21` (stereo not drawn), `O=C(NC1CCCN(Cc2ccc(Cl)cc2)C1)c1c(F)cccc1F` (stereo not drawn) is higher in inhibition: -19.4% for the first, -4.9% for the second.

Going from `COC(=O)c1cccc(NC(=O)NC(=O)c2ccc(Cl)cc2)c1` to `COC(=O)c1cccc(NC(=O)/C(=C\c2ccccc2)NC(=O)c2ccccc2Cl)c1`, the inhibition falls from 11.7% to -35.1%.

First: COc1ccc(/C=N/NC(=O)Nc2nonc2N)cc1
Second: C=CCn1c(C)csc1=Nc1ccc(C(=O)O)cc1
The inhibition of the first is higher: -31.2% for the first, -39.1% for the second.

Going from `COCCOC(=O)C1=C(C)Nc2cc(=O)[nH]c(=O)n2C1c1cccc([N+](=O)[O-])c1` (stereo not drawn) to `COc1ccc(C2C(C#N)=C(N)OC3=C2C(=O)CCC3)cc1Cn1nc(C)c([N+](=O)[O-])c1C` (stereo not drawn), the inhibition falls from 5% to -8.7%.

Compared with `O=C1CCC(C(=O)Nc2ccccc2)N1` (stereo not drawn), `O=C(O)CCc1[nH]c2ccccc2c1Sc1ccccc1` is higher in inhibition: -23% for the first, 2.8% for the second.

First: COc1ccc(C2C(C#N)=C(N)Oc3n[nH]c(C)c32)cc1Cn1nc(C)c([N+](=O)[O-])c1C (stereo not drawn)
Second: CCOc1ccc(C(=O)Nn2cnnc2)cc1OCC
The inhibition of the first is lower: -12.1% for the first, -0.7% for the second.

Compared with `N#CC1(c2ccccc2)CCCN1C(=O)c1ccc(Br)cc1` (stereo not drawn), `O=C(O)COc1ccc(Br)cc1C(c1c(C(=O)O)[nH]c2ccccc12)c1c(C(=O)O)[nH]c2ccccc12` is lower in inhibition: -11.6% for the first, -18.7% for the second.

Compared with `CNC(=O)CCc1[nH]c2ccccc2c1Sc1ccccc1`, `CCOc1cc(Br)cc(C(c2c(C(=O)O)[nH]c3ccccc23)c2c(C(=O)O)[nH]c3ccccc23)c1O` is higher in inhibition: 2.6% for the first, 18% for the second.

With `CCn1c(=N)n(CC(=O)C(C)(C)C)c2ccccc21` the inhibition was 1.2%.

For `CCOC(=O)c1ccccc1NC(=O)CSc1ccc(-c2cccnc2)nn1`, the inhibition was 59.2% (active).
In the case of `COc1ccc(-c2nnc(SC(=O)N3c4ccccc4Sc4ccccc43)o2)cc1`, the inhibition is reported as 65.2% (active).
In the case of `CC(C)N=C(NS(=O)(=O)c1ccccc1)C(Cl)(Cl)Cl`, the inhibition is reported as 62.8% (active).
In the case of `CC(C)=NOc1cc(NC(=O)CCl)cc([N+](=O)[O-])c1`, the inhibition is reported as 89.5% (active).
For `COC(=O)c1cccc(NC(=O)NC(=O)c2ccccc2Cl)c1`, the inhibition was 30% (active).
In the case of `CCN(CC)c1ccc(/C=N/NC(=O)Nc2nonc2N)cc1`, the inhibition is reported as 58.7% (active).
In the case of `Cc1ccccc1NC(=O)C1CCC(=O)N1` (stereo not drawn), the inhibition is reported as 96.7% (active).
With `COc1ccc(C2C(C#N)=C(N)Oc3c2c(C)nn3-c2ccccc2)cc1Cn1nc(C)c([N+](=O)[O-])c1C` (stereo not drawn) the inhibition was 85% (active).
With `O=C(CCc1[nH]c2ccccc2c1Sc1ccccc1)NCCO` the inhibition was 91.3% (active).
For `O=C(O)c1[nH]c2ccccc2c1C(c1cc(Br)ccc1O)c1c(C(=O)O)[nH]c2ccccc12`, the inhibition was 76.6% (active).
